Data: PubChem BioAssay AID1159580 (chemical genetic matrix, 2015)
Where “and” joins values, the source holds several entries; their conditions need not be identical. Identical values can stand only once. The campaign covered roughly 5,500 compounds. About 2,000 (36%) were called active. Inconclusive results (about 18%) are left out. No stated cut-off is given here; in the data, active means normalized growth mostly below about 0.91 (no sharp cut-off); inconclusive means no clear call, values can overlap the other calls; inactive means mostly above about 0.92. The list shows a part of the results.

Experiment: chemical genetic growth profiling, strain panel (AID 1159580);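 further: tested at 20 µM; growth read once vehicle control cultures reached saturation at 30 °C; 1 = growth at the plate median or of vehicle wells; lower values mean less growth of the strain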
Conditions: S. cerevisiae deletion strains, growth OD

Measured: normalized growth

Cn1c(=O)c2c(ncn2C)n(C)c1=O
inactive: locus YAL013W, strain DEP1, active compounds read low 0.997 | locus YAL021C, strain ccr4, active compounds read low 1.01 | locus YAL026C, strain drs2, active compounds read low 0.975 | locus YAL030W, strain snc1, active compounds read low 0.97 | locus YAL040C, strain CLN3, active compounds read low 1.02 | locus YBL061C, strain skt5, active compounds read low 0.962 | locus YBR009C, strain hhf1, active compounds read low 0.94 | locus YBR021W, strain FUR4, active compounds read low 1.01 | locus YBR023C, strain chs3, active compounds read low 0.978 | locus YBR171W, strain sec66, active compounds read low 0.94 | locus YBR229C, strain ROT2, active compounds read low 0.998 | locus YBR231C, strain swc5, active compounds read low 0.989 | locus YBR279W, strain paf1, active compounds read low 0.982 | locus YCL011C, strain gbp2, active compounds read low 0.922 | locus YCL016C, strain dcc1, active compounds read low 0.936 | locus YCL029C, strain bik1, active compounds read low 1.02 | locus YCL061C, strain MRC1 (second series), active compounds read low 1.01 | locus YCL061C, strain MRC1, active compounds read low 0.98 | locus YCL069W, strain vba3, active compounds read low 0.973 | locus YCR088W, strain abp1, active compounds read low 0.983 | locus YDL005C, strain med2, active compounds read low 0.99 | locus YDL035C, strain GPR1, active compounds read low 1.02 | locus YDL040C, strain nat1, active compounds read low 0.987 | locus YDL074C, strain BRE1, active compounds read low 1.03 | locus YDL101C, strain DUN1, active compounds read low 0.999 | locus YDL134C, strain PPH21, active compounds read low 0.992 | locus YDL185W, strain tfp1, active compounds read low 1.02 | locus YDL192W, strain arf1, active compounds read low 1 | locus YDR001C, strain nth1, active compounds read low 0.966 | locus YDR069C, strain doa4, active compounds read low 0.961 | locus YDR101C, strain arx1, active compounds read low 1.04 | locus YDR137W, strain rgp1, active compounds read low 0.943 | locus YDR150W, strain NUM1, active compounds read low 0.998 | locus YDR159W, strain sac3, active compounds read low 0.961 | locus YDR162C, strain NBP2, active compounds read low 0.998 | locus YDR195W, strain ref2 0.99 | locus YDR297W, strain sur2, active compounds read low 0.98 | locus YDR318W, strain mcm21, active compounds read low 0.99 | locus YDR334W, strain swr1, active compounds read low 0.914 | locus YDR335W, strain msn5, active compounds read low 0.969 | locus YDR363W, strain ESC2, active compounds read low 0.985 | locus YDR388W, active compounds read low 1 | locus YDR392W, strain spt3, active compounds read low 0.942 | locus YDR502C, strain sam2, active compounds read low 1.01 | locus YEL003W, strain gim4, active compounds read low 0.979 | locus YEL037C, strain rad23, active compounds read low 0.972 | locus YEL061C, strain CIN8 (second series), active compounds read low 0.977 | locus YEL061C, strain CIN8, active compounds read low 0.996 | locus YER002W, strain NOP16, active compounds read low 1.01 | locus YER015W, strain faa2, active compounds read low 0.971 | locus YER016W, strain bim1, active compounds read low 0.948 | locus YER110C, active compounds read low 1.01 | locus YER111C, strain swi4, active compounds read low 0.949 | locus YER155C, strain BEM2 (second series), active compounds read low 1 | locus YER155C, strain BEM2, active compounds read low 0.994 | locus YER167W, strain BCK2, active compounds read low 1 | locus YFR010W, strain ubp6, active compounds read low 0.96 | locus YGL078C, strain dbp3, active compounds read low 1.02 | locus YGL086W, strain mad1, active compounds read low 1.01 | locus YGL167C, strain pmr1, active compounds read low 0.945 | locus YGL173C, strain kem1, active compounds read low 0.938 | locus YGL227W, strain vid30, active compounds read low 0.97 | locus YGL240W, strain doc1, active compounds read low 0.987 | locus YGL248W, strain PDE1, active compounds read low 1 | locus YGL253W, strain hxk2, active compounds read low 0.982 | locus YGR078C, strain PAC10, active compounds read low 0.995 and 0.992 | locus YGR135W, strain pre9, active compounds read low 0.999 | locus YGR229C, strain SMI1, active compounds read low 0.995 | locus YGR252W, strain gcn5, active compounds read low 1.01 | locus YHR013C, strain ard1, active compounds read low 0.947 | locus YHR027C, strain rpn1, active compounds read low 0.932 | locus YHR030C, strain SLT2, active compounds read low 1 and 1.02 | locus YHR079C, strain IRE1 (second series), active compounds read low 1.01 | locus YHR079C, strain IRE1, active compounds read low 0.993 | locus YHR094C, strain hxt1, active compounds read low 1.01 | locus YHR129C, strain ARP1, active compounds read low 0.996 | locus YHR142W, strain chs7, active compounds read low 0.899 | locus YHR200W, strain rpn10, active compounds read low 1.02 | locus YIL066C, strain RNR3, active compounds read low 1.01 | locus YIL073C, strain SPO22, active compounds read low 1.04 | locus YIL125W, strain kgd1, active compounds read low 1.01 | locus YIR030C, strain dcg1, active compounds read low 0.999 | locus YJL092W, strain hpr5, active compounds read low 0.956 | locus YJL095W, strain BCK1 (second series), active compounds read low 0.967 | locus YJL095W, strain BCK1, active compounds read low 0.985 and 1.04 | locus YJL115W, strain asf1, active compounds read low 0.939 | locus YJL129C, strain trk1, active compounds read low 0.95 | locus YJL134W, strain LCB3, active compounds read low 1 | locus YJL154C, strain vps35, active compounds read low 0.976 | locus YJL164C, strain tpk1, active compounds read low 0.964 | locus YJL166W, strain qcr8, active compounds read low 0.977 | locus YJL168C, strain set2, active compounds read low 0.997 | locus YJL187C, strain SWE1 (second series), active compounds read low 1.01 | locus YJL187C, strain SWE1, active compounds read low 0.966
